For six compounds, Potency results are on record in PubChem BioAssay (Tox21).

Unmarked numbers belong to inactive results. Results filed as inconclusive are left out. Calls of active or inactive are those of the source. Unless noted, the call rests on the fitted dose curve.

Assay [1] is described as follows: Nuclear factor erythroid 2-related factor 2/antioxidant responsive element (Nrf2/ARE) small molecule agonists: qHTS cell viability counter screen in human keratinocytes (AID 1919968; active means well fitted curve in the direction sought with a large enough effect in the repeat runs; an effect the other way counts as inactive or inconclusive; further: nearly all actives have a fitted effect of over 55% in size; further: potency means the concentration at half of the fitted maximal effect). Summed up: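 Seed 1,500 KeratinoSens cells per well, then incubate 5 h at 37 C/5% CO2. Add compounds in DMSO and incubate 23 h. Add CellTiter-Fluor, wait 1 h and read fluorescence.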

Assay [2] in a line: Nuclear factor erythroid 2-related factor 2/antioxidant responsive element (Nrf2/ARE) small molecule agonists: luciferase reporter gene qHTS assay in human keratinocytes (AID 1919969). Further: nearly all actives have a fitted effect of over 35% in size. Further: potency means the concentration at half of the fitted maximal effect.
In assay [3] the target is KiSS-1 receptor (Homo sapiens) (UniProt Q969F8). As to the kind of experiment: Human kisspeptin (KISS1R) small molecule agonists, calcium flux assay in KISS1R-HEK293 cells (AID 1920064; active means well fitted curve in the direction sought with a large enough effect in the repeat runs; an effect the other way counts as inactive or inconclusive). Summed up:
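Cells plated and incubated 18 h; dye added, 1 h at 37 C; compounds in DMSO pinned in; signal read at 480/540 nm every second for 3 min. Each compound tested at 15 concentrations in triplicate.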

A short description of assay [4]: G protein-coupled receptor (GPCR) small molecule agonists, calcium flux assay: HEK293 wild type cell line counter screen (AID 1920065). Further: potency means the concentration at half of the fitted maximal effect. Summed up: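 Counter-screen of the Tox21 10K library for non-specific calcium release: dye-loaded cells received compounds in DMSO and were monitored by kinetic fluorescence (480/540 nm, 3 min). Fifteen concentrations, run in triplicate.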

Assay [5] can be described thus: p53 small molecule agonists, cell-based qHTS assay with human liver microsomes (AID 1963577). The essentials:
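p53RE-bla reporter cells were pre-incubated 5 h at 37 C, then treated with compounds plus human liver microsomes (0.5 mg/mL final) and NADPH (0.5 mg/mL final) for 16 h at 37 C. Beta-lactamase activity was read by LiveBLAzer fluorescence after 2 h at room temperature.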

The nature of assay [6]: p53 small molecule agonists, cell-based qHTS assay with rat liver microsomes (AID 1963578). The essentials: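 p53RE-bla cells were exposed to compounds together with rat liver microsomes (0.5 mg/mL final) and NADPH (0.5 mg/mL final) for 16 h at 37 C, then read by LiveBLAzer beta-lactamase fluorescence after 2 h at room temperature.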
Assay [7] in a line: p53 small molecule agonists, cell-based qHTS assay with human liver microsomes: qHTS cell viability counter screen (AID 1963579). Further: nearly all actives have a fitted effect of over 45% in size. Further: potency means the concentration at half of the fitted maximal effect. Summed up:
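p53RE-bla cells (4,000/well) were pre-incubated 5 h at 37 C, then given compounds in DMSO plus human liver microsomes (0.5 mg/mL final) and NADPH (0.5 mg/mL final) for 16 h at 37 C. Viability was read by CellTiter-Glo luminescence.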

Assay [8] in a line: p53 small molecule agonists, cell-based qHTS assay: qHTS cell viability counter screen (AID 1963581). Further: nearly all actives have a fitted effect of over 45% in size. Further: potency means the concentration at half of the fitted maximal effect. Summed up:
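Cells: HCT-116 with p53 response element-driven beta-lactamase. Treatment: 16 h, 37 C, compounds in DMSO. Read: CellTiter-Glo luminescence after 30 min RT.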

For assay [9], the target named is 5-hydroxytryptamine receptor 2A (Homo sapiens) (UniProt P28223). As to the kind of experiment: 5-hydroxytryptamine receptor 2A (HTR2A) small molecule antagonists, cell-based qHTS assay (AID 1963586). Further: nearly all actives have a fitted effect of over 45% in size. Summed up:
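Antagonist-mode intracellular calcium assay: DOI (4 nM) added after 5 min compound pre-incubation at room temperature to dye-loaded HTR2A-CHO cells. Fluorescence followed for 3 min, sampled every second.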

For assay [10] the target is unchanged. As to the kind of experiment: 5-hydroxytryptamine receptor 2A (HTR2A) small molecule agonists, cell-based qHTS assay (AID 1963587). Further: nearly all actives have a fitted effect of over 30% in size. Further: potency means the concentration at half of the fitted maximal effect. Summed up:
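CHO cells stably expressing human HTR2A, plated 18 h, loaded with calcium dye 1 h at 37 C. Agonist mode: compounds added and intracellular calcium fluorescence recorded kinetically for 2 min at 1 sec intervals.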

For assay [11], the target named is Muscarinic acetylcholine receptor M1 (Homo sapiens) (UniProt P11229). The assay is described as follows: Cholinergic receptor muscarinic 1 (CHRM1) small molecule agonists, cell-based qHTS assay (AID 1963589). Further: nearly all actives have a fitted effect of over 35% in size. Summed up:
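Agonist-mode qHTS in CHO cells stably carrying human muscarinic M1. Intracellular calcium is tracked by fluorescence every second after compound transfer; each compound runs at 15 concentrations in three independent runs.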

Assay [12] deals with Beta-2 adrenergic receptor (Homo sapiens) (UniProt P07550). The assay is described as follows: Adrenergic beta2 receptor (ADRB2) small molecule antagonists, cell-based qHTS assay (AID 1963592). Further: series mostly up to about 92 µM; nearly all actives have a fitted effect of over 50% in size. The essentials: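 Cells (CHO, stable ADRB2 overexpression) incubated 18-20hr at 37C; compounds added from DMSO; agonist mix (1nM isoproterenol, 100uM IBMX, 25uM Ro-20-1724) added; 0.5hr RT; d2-cAMP and anti-cAMP-cryptate added; 1hr RT; 665/615 nm read.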

Assay [13] addresses D(2) dopamine receptor (Homo sapiens) (UniProt P14416). The assay is described as follows: Dopamine D2 receptor (DRD2) small molecule antagonists, cell-based qHTS assay (AID 1963595; active means well fitted inhibition curve with a large enough effect in the signal ratio in the repeat runs, with a control signal flat; the % refers to the signal ratio). Summed up:
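Cells were plated and grown for 24 h at 37 °C. Ro20-1724 (0.1 mM final) went in first, then compound for 10 min. NKH477 (200 nM) with quinpirole (12 nM) followed for 30 min at RT, then HTRF detection reagents for 1 h.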

Assay [14] is described as follows: p53 small molecule agonists, cell-based qHTS assay with rat liver microsomes: qHTS cell viability counter screen (AID 1963580). Further: nearly all actives have a fitted effect of over 45% in size. The essentials: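 Viability is assessed in parallel with the p53 reporter read: HCT-116 p53RE-bla cells receive compounds plus rat microsomes and NADPH (0.5 mg/mL final apiece), incubate 16 h at 37 C, and then CellTiter-Glo luminescence is recorded.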

The target in assay [15] is Muscarinic acetylcholine receptor M1 (Homo sapiens) (UniProt P11229). The assay is described as follows: Cholinergic receptor muscarinic 1 (CHRM1) small molecule antagonists, cell-based qHTS assay (AID 1963588). Further: nearly all actives have a fitted effect of over 40% in size. Further: potency means the concentration at half of the fitted maximal effect. Summed up:
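CHRM1-CHO calcium-flux assay, antagonist mode. Cells were seeded 18 h, dye-loaded 1 h at 37 C and given compound for 5 min at RT, then acetylcholine was added at 50nM. FDSS fluorescence was read 3 min; 15 concentrations, three runs.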

Assay [16] deals with D(2) dopamine receptor (Homo sapiens) (UniProt P14416). The assay is described as follows: Dopamine D2 receptor (DRD2) small molecule agonists, cell-based qHTS assay (AID 1963594). Further: nearly all actives have a fitted effect of over 35% in size. Summed up:
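HEK293 cells stably expressing human DRD2, pre-treated with PDE inhibitor Ro20-1724 (0.1 mM final) and compound 10 min at room temperature, then stimulated with NKH477 (200nM […]) for 30 min. cAMP read by HTRF (665/620 nm).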

Assay [17] addresses Gonadotropin-releasing hormone receptor (Homo sapiens) (UniProt P30968). As to the kind of experiment: Human gonadotropin-releasing hormone receptor (GnRHR) small molecule agonists, calcium flux assay in GnRHR-HEK293 cells (AID 1920063). Further: nearly all actives have a fitted effect of over 35% in size. The essentials: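 Cells: HEK293 stably expressing human GnRHR. Steps: overnight (18 h) culture, 1 h calcium dye loading at 37 C, compound addition, kinetic fluorescence read at 480/540 nm. Each compound tested at 15 concentrations in triplicate.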

A short description of assay [18]: cAMP Responsive Elements (CRE) small molecule antagonists, cell-based qHTS assay (AID 1963591; active means well fitted inhibition curve with a large enough effect in the signal ratio in the repeat runs, not every such curve was filed as active; the % refers to the signal ratio). The essentials:
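Antagonist mode: test compounds are co-incubated with the adenylyl cyclase activator NKH477 (0.25 uM final) on CRE-bla HEK293T cells for 3 h at 37 °C, followed by LiveBLAzer substrate loading.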

The nature of assay [19]: p53 small molecule agonists, cell-based qHTS assay (AID 1963582; active means well fitted activation curve with a large enough effect in the signal ratio in the repeat runs, not every such curve was filed as active; the % refers to the signal ratio). The essentials: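 Quantitative HTS in p53RE-bla cells: after a 5 h settling period, compounds delivered in DMSO were left on cells for 16 h at 37 C, and reporter induction was measured as fluorescence following 2 h substrate loading.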
Assay [20] is described as follows: cAMP Responsive Elements (CRE) small molecule agonists, cell-based qHTS assay (AID 1963590). The essentials: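 Agonist mode qHTS in CRE-bla HEK 293T cells: compounds dosed from DMSO for 3 h at 37 C/5% CO2, followed by LiveBLAzer B/G FRET substrate for 2 h at room temperature.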

Sequence of KiSS-1 receptor (Homo sapiens) (Q969F8 whole entry, looked up): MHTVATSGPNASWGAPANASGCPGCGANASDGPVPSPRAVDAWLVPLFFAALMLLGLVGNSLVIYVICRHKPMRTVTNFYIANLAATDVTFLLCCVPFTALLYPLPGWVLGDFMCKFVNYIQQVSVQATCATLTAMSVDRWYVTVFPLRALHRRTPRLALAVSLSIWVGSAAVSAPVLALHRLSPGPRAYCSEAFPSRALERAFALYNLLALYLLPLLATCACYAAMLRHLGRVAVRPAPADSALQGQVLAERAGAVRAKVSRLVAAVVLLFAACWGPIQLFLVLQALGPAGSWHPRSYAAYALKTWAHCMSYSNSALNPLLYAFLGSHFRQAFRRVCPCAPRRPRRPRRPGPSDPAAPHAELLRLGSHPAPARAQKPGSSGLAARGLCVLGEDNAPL
Sequence of Beta-2 adrenergic receptor (Homo sapiens) (P07550 whole entry, looked up): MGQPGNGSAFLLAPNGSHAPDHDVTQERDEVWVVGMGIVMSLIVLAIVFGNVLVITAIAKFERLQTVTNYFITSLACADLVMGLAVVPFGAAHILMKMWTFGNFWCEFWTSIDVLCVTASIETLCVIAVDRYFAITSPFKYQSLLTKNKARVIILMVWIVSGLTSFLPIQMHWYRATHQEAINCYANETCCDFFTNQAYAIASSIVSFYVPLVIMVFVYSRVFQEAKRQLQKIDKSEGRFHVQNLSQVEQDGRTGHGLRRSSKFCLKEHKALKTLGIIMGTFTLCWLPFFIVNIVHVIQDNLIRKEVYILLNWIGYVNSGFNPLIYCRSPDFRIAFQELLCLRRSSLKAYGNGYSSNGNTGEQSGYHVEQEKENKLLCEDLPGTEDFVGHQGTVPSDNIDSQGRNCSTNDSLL
Sequence of D(2) dopamine receptor (Homo sapiens) (P14416 whole entry, looked up): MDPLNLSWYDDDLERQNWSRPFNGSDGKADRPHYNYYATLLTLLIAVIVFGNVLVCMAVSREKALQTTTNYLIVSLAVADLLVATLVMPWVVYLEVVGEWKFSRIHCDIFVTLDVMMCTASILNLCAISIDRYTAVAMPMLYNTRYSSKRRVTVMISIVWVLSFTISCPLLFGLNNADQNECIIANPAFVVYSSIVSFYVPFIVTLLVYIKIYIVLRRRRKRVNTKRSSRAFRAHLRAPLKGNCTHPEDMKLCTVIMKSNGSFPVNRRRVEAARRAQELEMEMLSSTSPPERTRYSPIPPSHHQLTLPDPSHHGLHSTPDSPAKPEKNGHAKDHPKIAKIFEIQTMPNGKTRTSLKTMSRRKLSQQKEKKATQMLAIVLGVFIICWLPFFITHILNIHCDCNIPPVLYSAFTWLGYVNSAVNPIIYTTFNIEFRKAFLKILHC
Sequence of 5-hydroxytryptamine receptor 2A (Homo sapiens) (P28223 whole entry, looked up): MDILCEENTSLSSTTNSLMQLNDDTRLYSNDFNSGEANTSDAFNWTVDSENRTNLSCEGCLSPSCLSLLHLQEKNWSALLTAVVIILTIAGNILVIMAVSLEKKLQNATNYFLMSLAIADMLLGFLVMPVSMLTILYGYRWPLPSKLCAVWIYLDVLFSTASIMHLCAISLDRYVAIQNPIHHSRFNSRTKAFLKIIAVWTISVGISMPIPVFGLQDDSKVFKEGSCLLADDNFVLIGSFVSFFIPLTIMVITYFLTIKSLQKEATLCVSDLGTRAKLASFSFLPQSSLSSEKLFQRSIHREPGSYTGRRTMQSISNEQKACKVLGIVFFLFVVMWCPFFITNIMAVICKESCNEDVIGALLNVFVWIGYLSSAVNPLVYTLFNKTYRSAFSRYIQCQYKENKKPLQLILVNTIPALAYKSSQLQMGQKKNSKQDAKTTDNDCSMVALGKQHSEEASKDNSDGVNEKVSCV
Sequence of Muscarinic acetylcholine receptor M1 (Homo sapiens) (P11229 whole entry, looked up): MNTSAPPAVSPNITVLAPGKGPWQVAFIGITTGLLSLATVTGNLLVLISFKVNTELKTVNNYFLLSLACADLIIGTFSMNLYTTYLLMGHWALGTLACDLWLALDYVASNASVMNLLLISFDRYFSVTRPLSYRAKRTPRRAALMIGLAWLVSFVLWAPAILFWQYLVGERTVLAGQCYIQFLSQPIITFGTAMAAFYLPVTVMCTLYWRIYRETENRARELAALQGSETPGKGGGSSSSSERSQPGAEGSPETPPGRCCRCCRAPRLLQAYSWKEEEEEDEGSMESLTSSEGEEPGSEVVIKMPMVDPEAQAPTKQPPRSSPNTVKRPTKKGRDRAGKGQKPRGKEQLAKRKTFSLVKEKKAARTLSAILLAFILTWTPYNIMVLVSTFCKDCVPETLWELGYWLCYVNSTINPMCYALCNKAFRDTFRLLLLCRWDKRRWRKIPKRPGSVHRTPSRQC
Sequence of Gonadotropin-releasing hormone receptor (Homo sapiens) (P30968 whole entry, looked up): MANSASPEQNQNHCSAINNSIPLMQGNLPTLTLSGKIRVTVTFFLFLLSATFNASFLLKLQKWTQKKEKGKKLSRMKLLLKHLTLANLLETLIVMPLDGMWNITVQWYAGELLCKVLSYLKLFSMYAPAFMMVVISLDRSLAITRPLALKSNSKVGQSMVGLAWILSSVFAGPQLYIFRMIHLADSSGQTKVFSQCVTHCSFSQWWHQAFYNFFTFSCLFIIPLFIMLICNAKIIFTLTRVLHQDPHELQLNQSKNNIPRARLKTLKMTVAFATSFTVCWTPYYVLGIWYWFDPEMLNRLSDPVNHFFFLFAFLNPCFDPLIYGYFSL

As to `CCCCc1c(C)nc(NCC)nc1OS(=O)(=O)N(C)C`, the Potency entry in [1], in assay [2], in assay [3], in assay [4], in assay [5] and in [6] was “inactive” in each case. Further, the Potency entry in [7], in assay [8], in assay [9], in assay [10], in assay [11] and in assay [12] was “inactive” throughout. The Potency entry in assay [13] is “inactive”.

As to `CC(Oc1ccc(Oc2ncc(C(F)(F)F)cc2Cl)cc1)C(=O)O` (stereo not given), the Potency entry in assay [1], in assay [2], in [3], in assay [4], in assay [5] and in [6] was “inactive” in each case. The Potency result in assay [7], in assay [14], in [8], in [9], in assay [10] and in assay [15] was “inactive” each time. Also, the Potency entry in assay [11], in assay [12], in [16] and in assay [13] was “inactive” in each case.

For `O=[N+]([O-])c1cc(C(F)(F)F)c(Cl)c([N+](=O)[O-])c1Nc1ncc(C(F)(F)F)cc1Cl`, the Potency was 9.69 µM (active) in assay [1]; 6.11 µM (active) in [2]; 1.23 µM (active) in assay [4]; 45.8 µM (active) in assay [7]; 40.8 µM (active) in assay [8]; 0.472 µM (active) in assay [15]. The Potency entry in assay [17], in assay [10], in assay [11], in [16] and in assay [13] was “inactive” throughout.

For the compound `O=S(=O)(C(Cl)(Cl)Cl)C(Cl)(Cl)Cl`, the Potency was 24.3 µM (active) in assay [1], 8.63 µM (active) in assay [2] and 49 µM (active) in [10]. Also, the Potency entry in assay [3], in [4], in assay [5], in assay [6], in assay [7] and in assay [8] was “inactive” in each case. In addition, the Potency entry in [15], in [11], in assay [18], in [12] and in assay [13] was “inactive” in each case.

In the case of `O=C(Cl)c1ccccc1F`, the Potency entry in assay [1], in [2], in [3], in assay [4], in assay [5] and in [6] was “inactive” each time. For the same compound, the Potency entry in assay [14], in assay [8], in [19], in assay [9], in assay [10] and in assay [15] was “inactive” in each case. Besides, the Potency result in assay [11], in assay [20], in assay [18], in assay [12], in assay [16] and in assay [13] was “inactive” each time.

As to `CCCCCCCCCCCCCCCCCCn1cc[n+](C)c1`, the Potency in assay [1] is 19.2 µM (active). In addition, the Potency entry in [2], in [3], in assay [4], in [5], in assay [6] and in [7] was “inactive” each time. For the same compound, the Potency entry in [14], in [8], in [11], in assay [12], in assay [16] and in assay [13] was “inactive” in each case.
